The results in this text go back to PubChem BioAssay AID463173 (ICCB-Longwood Screening Facility, Harvard Medical School, 2010).

The campaign covered roughly 52,000 compounds. About 4,300 (8.3%) were called active. Many of the other results were omitted from the sample, so actives are more common in it than they were. Unmarked numbers belong to inactive results. No stated cut-off is given here; in the data, active means survival mostly below about 52% (no sharp cut-off); inactive means mostly above about 56%.

This experiment has as its system DeltatarO mutant. Briefly: growth inhibition of S. aureus wild type versus tarO mutant, primary screen, teichoic acid synthesis inhibitors, RN4220, OD600 (AID 463173). The note with it: OD600, 18 h, hits give low values, screened at 18.75 µg/mL (by protocol).
In the case of `O=c1c2c3c(sc2nnn1CCCCOc1ccc(Cl)cc1)CCCC3`, the survival was 108%.
Take `CCOc1ccccc1NC(=O)N1c2ccccc2Sc2ccccc21`: the survival was 55%.
Turning to `CSc1ccc(CNC(=O)c2cc3cc(S(=O)(=O)N4CCCCC4)ccc3n2C)cc1`, the survival was 95%.
For the compound `Cc1nc(S(=O)(=O)N2CCN(c3ccccc3F)CC2)cn1C`, the survival was 117%.
On to `Cc1ccc2oc(=O)c3cc(C(=O)Nc4ccc(C)c(F)c4)sc3c2c1`, for which the survival was 77%.
In the case of `O=C(CSc1nnc(-c2ccc3c(c2)OCO3)o1)Oc1ccccc1`, the survival is 87%.
`CCn1cc2nc(SCc3cccc(F)c3)n(CCc3ccccc3)c(=O)c2n1`: the survival is 71%.
Regarding `COc1ccc(CNC(=O)CCc2c(C)nc3cc(-c4ccc(OC)cc4OC)nn3c2C)cc1`, the survival is 121%.
On to `CCOc1ccc(NC(=O)Cn2ncc3c2-c2cc(C)ccc2OC3)cc1`, for which the survival was 73%.
On to `COc1cccc(NS(=O)(=O)c2ccc3[nH]cc(C(=O)NC(C)c4ccccc4)c(=O)c3c2)c1` (stereo unspecified), for which the survival was 37% (active).
In the case of `COc1ccc(C(C(=O)NC2CCCC2)N(Cc2ccc(C)cc2)C(=O)c2ccn[nH]2)cc1OC` (stereo unspecified), the survival was 104%.
For `CC(=O)c1cccc(NC(=O)C2CCN(c3ncnc4c3nc3n4CCCCC3)CC2)c1`, the survival is 84%.
Take `CN(C)c1ccc(NC(=O)CN2C(=O)c3ccccc3Sc3ccc(C(=O)N4CCCC4)cc32)cc1`: the survival is -2% (active).
On to `Cc1ccc2c(c1)c(=O)c(C(=O)c1ccc3c(c1)OCO3)cn2Cc1ccc(Cl)cc1`, for which the survival was 46% (active).
For `Cc1ccc(-c2noc(CN(C3CCCCC3)S(=O)(=O)c3ccc(C)cc3)n2)cc1` the value was 62%; for `CCOc1ccccc1CNS(=O)(=O)c1ccc(-c2coc(C)n2)cc1`, 94%; for `Cc1cccc(OCCn2c(-c3ccc(Cl)cc3)nc3ccccc3c2=O)c1C`, 77%.
On to `Cc1ccc(-c2cc(C(=O)NCCc3ccccc3)c3ccccc3n2)cc1C`, for which the survival was 88%.
As to `Cc1ccc(NC(=O)c2cc(C)nc3c2c(C)nn3-c2cccc(Cl)c2C)c(C)c1`, the survival was -5% (active).
Next, `Cc1ccc(C)c(CN2C(=O)c3ccccc3S(=O)(=O)c3ccc(C(=O)N4CCN(Cc5ccccc5)CC4)cc32)c1`: 59%; `COCCNC(=O)C(=O)NCC(c1cccnc1)N1CCN(c2ccccc2)CC1` (stereo unspecified): 54% (active).
On to `O=C(/C=C/c1ccccc1)Nc1cc(-c2nc3ccccc3o2)ccc1Cl`, for which the survival is 59%.
For `CCOc1ccc(-c2cn3c(n2)sc2cc(C(=O)NCCc4ccc(OC)cc4OC)ccc23)cc1` the value was 40% (active); for `O=C(c1cc2ccccc2oc1=O)N(Cc1cccs1)Cc1cccs1`, 48%; for `O=C(CSc1ncc2c(n1)-c1ccccc1N(Cc1ccc(F)cc1)S2(=O)=O)c1ccc(Cl)cc1`, 89%.
Take `COc1ccc(NC(=O)c2cc(C)nc3c2c(C)nn3-c2cccc(Cl)c2C)c(OC)c1`: the survival was 88%.
Next, `Cc1ccc(S(=O)(=O)CCC(=O)N2CCN(c3nc4c(C)c(Cl)ccc4s3)CC2)cc1`: 72%; `Cc1ccc(C)c(OCCn2c(-c3ccc(Cl)cc3)nc3ccccc3c2=O)c1C`: 73%.
As for `CCc1ccc(CNC(=O)c2cc3cc(S(=O)(=O)N4CCCCC4)ccc3n2C)cc1`, the survival was 60%.
Take `Clc1cccc(-n2ncc3c(NCCc4ccccc4)ncnc32)c1`: the survival is 94%.
Take `CC(C)CNC(=O)Cc1ccccc1`: the survival was 65%.
Turning to `CC(C)CCNC(=O)c1nn(C)c2c1CSc1ccccc1-2`, the survival is 70%.
Next, `Cc1cccc(C)c1OCC(=O)NCC1(N(C)C)CCCCC1`: 86%.
On to `COc1ccc(NC(=O)CN2C(=O)C(c3ccccc3)=NC23CCC(C)CC3)cc1Cl` (stereo unspecified), for which the survival was 73%.
For the compound `O=C(O)CCNC(=O)c1ccc(Br)o1`, the survival is 72%.
With `CCc1ccc(NC(=O)c2sc3nc(C)cc(C)c3c2NC(=O)c2ccccc2OC)cc1`, the survival was 69%.
With `CCC(Oc1ccccc1)C(=O)Nc1cccc(OCc2cc(=O)n3cccc(C)c3n2)c1` (stereo unspecified), the survival was 128%.
For the compound `Cc1ccc(CNC(=O)c2nc(SCc3ccc(C)cc3)ncc2Cl)cc1`, the survival was 99%.
Next, `COc1ccc(Cl)c(Cn2c(NCCN)nc3c2c(=O)n(C)c(=O)n3C)c1`: 56% (active).
For the compound `CCN1CCN(C(c2ccccc2)c2c(O)cc(C)n(CCOC)c2=O)CC1` (stereo unspecified), the survival is 84%.
Take `COc1ccccc1N1CCN(S(=O)(=O)CCNC(=O)c2cc(=O)c3ccccc3o2)CC1`: the survival was 87%.
Turning to `COc1ccccc1NC(=O)CSc1nc(-c2cccc(Cl)c2)nc2c1Cc1c(CO)cnc(C)c1O2`, the survival was 87%.
As for `Cc1cc(C)c(Cn2c(=O)n(-c3ccccc3Cl)c(=O)c3c(C)c(C(=O)N(C)C)sc32)c(C)c1`, the survival was 86%.
As for `O=C(Cc1ccc(Cl)cc1)Nc1ccc2nn(-c3ccccc3)nc2c1`, the survival is 81%.
Regarding `CC(=O)Nc1ccc(NC(=O)C(Cc2ccccc2)N2Cc3ccccc3C2=O)cc1` (stereo unspecified), the survival was 82%.
For `CCOc1ccc(-n2c(=O)c3c(C)c(C)sc3n(Cc3c(F)cccc3Cl)c2=O)cc1`, the survival was 96%.
Take `COc1ccccc1C(=O)Nc1c(C(=O)N2CCN(c3ccc(F)cc3)CC2)oc2ccccc12`: the survival was 0% (active).
Regarding `Cc1cccc(N2CCN(C(=O)C3CCN(S(=O)(=O)c4cn(C)cn4)CC3)CC2)c1C`, the survival was 92%.
In the case of `NC(=O)NC(=O)c1nc2nonc2[nH]c1=O`, the survival is 91%.
Take `O=C(NCc1ccc2c(c1)OCO2)c1ccc2c(c1)N(Cc1cccc(Cl)c1)C(=O)c1ccccc1S2`: the survival was 84%.
In the case of `O=C(Nc1nnc(S(=O)(=O)N2CCCCCC2)s1)c1ccc(Cl)cc1`, the survival is 62%.
In the case of `Cc1cc(C)c2oc(C(=O)Nc3ccc(S(=O)(=O)N4CCCCCC4)cc3)cc(=O)c2c1`, the survival was 62%.
For the compound `CCS(=O)(=O)NCCc1sc2nc(-c3ccc(OC)cc3)nn2c1C`, the survival was 72%.
For `COc1cc(NC(=O)c2noc3c2CC(C)CC3)c(OC)cc1Cl` (stereo unspecified) the value was 69%; for `O=C(Nc1nc2c(s1)CCCCCC2)Nc1ccc(F)cc1F`, 0% (active); for `Cc1ccc(C(=O)Nc2nc(-c3ccccc3)ns2)cc1`, 59%.
For `Cc1ccc2nc(NN)nc(-c3ccccc3)c2c1` the value was 98%; for `COC(=O)CSc1nc2sc3c(c2c(=O)n1-c1ccc(C)cc1)CC(C(C)C)OC3` (stereo unspecified), 61%.
For `Cc1cccc(C)c1Nc1c(-c2ccccc2Cl)nc2cnccn12` the value was 97%; for `CCc1nccn1S(=O)(=O)c1cc(Br)ccc1Br`, 43% (active).
Turning to `Cc1ccc(CNC(=O)Cn2c3ncccc3c(=O)n2-c2ccccc2)cc1`, the survival was 81%.
Next, `CCc1ccc(NC(=O)C2CCC(CNS(=O)(=O)c3cccs3)CC2)cc1` (stereo unspecified): 94%; `Cc1c(Cl)cccc1NC(=O)CN1C(=O)COc2ccc(S(=O)(=O)N3CCOCC3)cc21`: 88%; `O=C(COCc1cc(-c2ccc(F)cc2)on1)Nc1cccc(Cl)c1Cl`: 46% (active).
On to `O=C(NC1CCCCC1)c1ccc(Cn2c(SCc3ccccc3F)nc3cccnc32)cc1`, for which the survival is 80%.
Regarding `CC1Cc2cc(S(=O)(=O)CCC(=O)NCc3ccccc3Cl)ccc2N1C(=O)C1CC1` (stereo unspecified), the survival was 89%.
As to `COc1ccc2c(c1)N(C)/C(=C1/SC(=Nc3ccc(C)cc3)N(C)C1=O)S2`, the survival was 102%.
As to `CC(=O)c1ccc(N2C(=O)N(CC(=O)c3ccc(F)cc3)c3ccccc3S2(=O)=O)cc1`, the survival was 102%.
As to `Cc1noc(-c2ccccc2OCC(=O)Nc2ccccc2[N+](=O)[O-])n1`, the survival was 39% (active).
Take `CCc1cccc(C)c1NC(=O)COCc1cc(-c2ccc3c(c2)OCO3)on1`: the survival is 101%.
Next, `CC(C)OC(=O)c1ccc(Cn2nnc3sc4c(c3c2=O)CCCC4)cc1`: 20% (active); `CC(C)NC(=O)C1CC(c2ccc(Cl)cc2)=NO1` (stereo unspecified): 84%.
In the case of `Cc1ccc2oc(C(=O)Nc3nnc(CC(C)C)s3)cc(=O)c2c1`, the survival is 63%.
For `Cc1cc2nc(-c3ccc(NC(=O)c4ccccc4F)cc3)oc2cc1C` the value was 66%.
On to `Cc1nn(C(=O)COc2ccc(Cl)cc2)c(C)c1Sc1ccccc1`, for which the survival was 87%.
With `O=C(O)Cc1ccc(NC2(c3ccccc3)C(=O)c3ccccc3C2=O)cc1`, the survival was 73%.
On to `CCOC(=O)c1c(Nc2cccc(C)c2)nnc(-c2ccccc2)c1-c1ccccc1`, for which the survival was -4% (active).
On to `Cc1cc(C)c(S(=O)(=O)N2CCC(n3c(C(F)(F)F)nc4cccnc43)CC2)c(C)c1`, for which the survival was 79%.
Next, `Cc1cccc(C(=O)Nc2nnc(S(=O)(=O)N3c4ccccc4CC3C)s2)c1` (stereo unspecified): 16% (active); `CNc1oc(-c2ccc(COc3ccc(C)cc3)o2)nc1C#N`: 77%.
As to `COc1ccc2c(c1)c1c(c(=O)n(-c3cccc(C)c3)c(=O)n1Cc1cccc(Cl)c1)n2C`, the survival is 84%.
Take `CCOc1ccc(C(=O)/C=C/c2cn(CC(O)CN3CCCCCC3)c3ccccc23)cc1` (stereo unspecified): the survival is 1% (active).
Turning to `COCCNC(=O)Cn1c(=O)n(-c2ccc(C)c(C)c2)c(=O)c2c3c(sc21)CCCCC3`, the survival is 86%.
Turning to `CCn1cnc2c(=O)oc3ccc(S(=O)(=O)Nc4ccc(OC)cc4)cc3c21`, the survival was 75%.
For `O=C(NCCc1ccc(Cl)cc1)c1ccc2nc(CCc3ccccc3)oc2c1` the value was 75%; for `Cc1cc2nc(-c3ccc(OCc4ccc(F)cc4)cc3)cc(C(F)(F)F)n2n1`, 34% (active).
With `COc1cc(OC)cc(C(=O)Nc2ccc3nc(N4CCC(C)CC4)cc(C)c3c2)c1`, the survival was 51%.
`CC1CCCCN1C(=O)CSc1nc(-c2ccccc2)no1` (stereo unspecified): the survival is 83%.
On to `CC(C)COc1ccc(-c2nnn(CC(=O)N3C(C)CCCC3C)n2)cc1` (stereo unspecified), for which the survival was 69% (active).
Turning to `CCCCSc1ncnc2c1c(-c1ccccc1)cn2-c1cccc(F)c1`, the survival was 78%.
As for `Cc1ccc(C(=O)c2cn(Cc3ccccc3)c3nc(C)ccc3c2=O)cc1`, the survival is 76%.
In the case of `O=C(NCc1ccccc1)c1nn(-c2ccccc2)nc1CO`, the survival was 108%.
With `CC(C)(C)C1CCc2nc(NC(=O)Cc3ccc(Cl)cc3)sc2C1` (stereo unspecified), the survival is 18% (active).
`Cc1cccc(NC(=O)CSc2nnc(-c3cccs3)o2)c1`: the survival is 50%.
For `CCn1cc(S(=O)(=O)c2ccc(OC)cc2)c(=O)c2cc(F)c(N3CCC(C)CC3)cc21` the value was 83%; for `COc1ccc(-c2cc(C(F)(F)F)nc(SCC(=O)NCc3ccc(F)cc3)n2)cc1`, 74%.
